Out of some 5,500 compounds screened, about 2,000 (36%) were called active. About 18% were inconclusive and are not listed. No stated cut-off is given here; in the data, active means normalized growth mostly below about 0.91 (no sharp cut-off); inconclusive means no clear call, values can overlap the other calls; inactive means mostly above about 0.92. The list shows a part of the results.
Assay: chemical genetic growth profiling, strain panel (AID 1159580);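 further: tested at 20 µM; growth read once vehicle control cultures reached saturation at 30 °C; 1 = growth at the plate median or of vehicle wells; lower values mean less growth of the strain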
Conditions: growth OD

Measured: normalized growth

O=C(O)c1ccccc1OP(=O)(O)O
inactive: S. cerevisiae deletion strains, locus YJR066W, strain TOR1, hits give low values 0.875 | S. cerevisiae deletion strains, locus YKL009W, strain mrt4, hits give low values 0.997 | S. cerevisiae deletion strains, locus YKL068W, hits give low values 0.988 | S. cerevisiae deletion strains, locus YKL085W, strain MDH1 (second series), hits give low values 0.986 | S. cerevisiae deletion strains, locus YKL085W, strain MDH1, hits give low values 0.986 | S. cerevisiae deletion strains, locus YKL160W, strain elf1, hits give low values 0.981 | S. cerevisiae deletion strains, locus YKL190W, strain CNB1, hits give low values 1 | S. cerevisiae deletion strains, locus YKR001C, strain vps1, hits give low values 0.984 | S. cerevisiae deletion strains, locus YKR026C, strain gcn3, hits give low values 1.01 | S. cerevisiae deletion strains, locus YKR091W, strain srl3, hits give low values 1 | S. cerevisiae deletion strains, locus YLL001W, strain dnm1, hits give low values 1.03 | S. cerevisiae deletion strains, locus YLL026W, hits give low values 1 | S. cerevisiae deletion strains, locus YLL041C, strain sdh2, hits give low values 0.992 | S. cerevisiae deletion strains, locus YLR027C, strain aat2, hits give low values 1 | S. cerevisiae deletion strains, locus YLR039C, strain RIC1, hits give low values 1.01 | S. cerevisiae deletion strains, locus YLR058C, strain SHM2, hits give low values 1.02 | S. cerevisiae deletion strains, locus YLR102C, strain apc9, hits give low values 0.992 | S. cerevisiae deletion strains, locus YLR113W, strain HOG1, hits give low values 0.967 | S. cerevisiae deletion strains, locus YLR221C, strain rsa3, hits give low values 0.995 | S. cerevisiae deletion strains, locus YLR258W, strain gsy2, hits give low values 1.02 | S. cerevisiae deletion strains, locus YLR262C, strain YPT6 (second series), hits give low values 0.995 | S. cerevisiae deletion strains, locus YLR262C, strain YPT6, hits give low values 1.05 | S. cerevisiae deletion strains, locus YLR268W, strain sec22, hits give low values 1.01 | S. cerevisiae deletion strains, locus YLR320W, strain mms22, hits give low values 1.02 | S. cerevisiae deletion strains, locus YLR330W, strain CHS5, hits give low values 1.01 | S. cerevisiae deletion strains, locus YLR342W, strain FKS1 (second series), hits give low values 1 | S. cerevisiae deletion strains, locus YLR342W, strain FKS1, hits give low values 1 | S. cerevisiae deletion strains, locus YLR357W, strain rsc2, hits give low values 1.03 | S. cerevisiae deletion strains, locus YLR370C, strain arc18, hits give low values 1.01 | S. cerevisiae deletion strains, locus YLR371W, strain rom2, hits give low values 0.987 | S. cerevisiae deletion strains, locus YLR384C, strain iki3, hits give low values 1.01 | S. cerevisiae deletion strains, locus YLR418C, strain cdc73, hits give low values 0.994 | S. cerevisiae deletion strains, locus YML016C, strain PPZ1, hits give low values 1.01 | S. cerevisiae deletion strains, locus YML032C, strain rad52, hits give low values 0.997 | S. cerevisiae deletion strains, locus YML120C, strain ndi1, hits give low values 1 | S. cerevisiae deletion strains, locus YML124C, strain tub3, hits give low values 0.996 | S. cerevisiae deletion strains, locus YMR058W, strain fet3, hits give low values 1.01 | S. cerevisiae deletion strains, locus YMR078C, strain ctf18, hits give low values 0.988 | S. cerevisiae deletion strains, locus YMR125W, strain sto1, hits give low values 1.02 | S. cerevisiae deletion strains, locus YMR129W, hits give low values 1 | S. cerevisiae deletion strains, locus YMR205C, strain PFK2, hits give low values 1.03 | S. cerevisiae deletion strains, locus YMR223W, strain ubp8, hits give low values 0.993 | S. cerevisiae deletion strains, locus YMR231W, strain pep5, hits give low values 1 | S. cerevisiae deletion strains, locus YMR263W, strain SAP30, hits give low values 1.02 | S. cerevisiae deletion strains, locus YMR307W, strain GAS1, hits give low values 1 | S. cerevisiae deletion strains, locus YNL067W, strain RPL9B, hits give low values 1.01 | S. cerevisiae deletion strains, locus YNL071W, strain lat1, hits give low values 1.01 | S. cerevisiae deletion strains, locus YNL183C, strain NPR1, hits give low values 0.872 | S. cerevisiae deletion strains, locus YNL209W, strain ssb2, hits give low values 1 | S. cerevisiae deletion strains, locus YNL233W, strain BNI4, hits give low values 1.02 | S. cerevisiae deletion strains, locus YNL248C, strain rpa49, hits give low values 0.971 | S. cerevisiae deletion strains, locus YNL250W, strain rad50, hits give low values 0.983 | S. cerevisiae deletion strains, locus YNL271C, strain bni1, hits give low values 0.981 | S. cerevisiae deletion strains, locus YNL298W, strain CLA4, hits give low values 0.982 | S. cerevisiae deletion strains, locus YNL307C, strain MCK1, hits give low values 0.986 | S. cerevisiae deletion strains, locus YNL322C, strain KRE1 (second series), hits give low values 0.983 | S. cerevisiae deletion strains, locus YNR049C, strain mso1, hits give low values 1 | S. cerevisiae deletion strains, locus YNR052C, strain pop2, hits give low values 0.999 | S. cerevisiae deletion strains, locus YOL006C, strain TOP1, hits give low values 1.03 | S. cerevisiae deletion strains, locus YOL012C, strain htz1 0.778 | S. cerevisiae deletion strains, locus YOL147C, strain pex11, hits give low values 1 | S. cerevisiae deletion strains, locus YOR001W, strain rrp6, hits give low values 0.976 | S. cerevisiae deletion strains, locus YOR061W, strain CKA2, hits give low values 1.01 | S. cerevisiae deletion strains, locus YOR069W, strain VPS5, hits give low values 1.01 | S. cerevisiae deletion strains, locus YOR070C, strain gyp1, hits give low values 0.998 | S. cerevisiae deletion strains, locus YOR080W, strain dia2, hits give low values 1.01 | S. cerevisiae deletion strains, locus YOR083W, strain WHI5, hits give low values 0.969 | S. cerevisiae deletion strains, locus YOR106W, strain vam3, hits give low values 0.983 | S. cerevisiae deletion strains, locus YOR136W, strain idh2, hits give low values 0.994 | S. cerevisiae deletion strains, locus YOR144C, strain elg1, hits give low values 0.991 | S. cerevisiae deletion strains, locus YOR184W, strain ser1, hits give low values 1 | S. cerevisiae deletion strains, locus YOR231W, strain MKK1, hits give low values 0.981 | S. cerevisiae deletion strains, locus YOR265W, strain rbl2, hits give low values 0.997 | S. cerevisiae deletion strains, locus YOR270C, strain vph1, hits give low values 1.01 | S. cerevisiae deletion strains, locus YOR290C, strain snf2, hits give low values 0.983 | S. cerevisiae deletion strains, locus YOR316C, strain cot1, hits give low values 0.99 | S. cerevisiae deletion strains, locus YPL051W, strain arl3, hits give low values 0.991 | S. cerevisiae deletion strains, locus YPL055C, strain LGE1, hits give low values 1.03 | S. cerevisiae deletion strains, locus YPL078C, strain atp4, hits give low values 0.968 | S. cerevisiae deletion strains, locus YPL106C, strain sse1, hits give low values 1.01 | S. cerevisiae deletion strains, locus YPL240C, strain hsp82, hits give low values 1 | S. cerevisiae deletion strains, locus YPL241C, strain CIN2, hits give low values 1.01 | S. cerevisiae deletion strains, locus YPL256C, strain CLN2, hits give low values 0.948 | S. cerevisiae deletion strains, locus YPR119W, strain clb2, hits give low values 0.993 | S. cerevisiae deletion strains, locus YPR141C, strain kar3, hits give low values 0.98 | S. cerevisiae deletion strains, locus YPR163C, strain tif3, hits give low values 0.989 | S. cerevisiae deletion strains, locus YPR167C, strain met16, hits give low values 0.986 | S. cerevisiae deletion strains, strain wtn01, hits give low values 1.02 | S. cerevisiae strains, strain wild type, hits give low values 1.01

Source: PubChem BioAssay AID1159580 (chemical genetic matrix, 2015)
